Screening results: PubChem BioAssay, National Center for Advancing Translational Sciences (NCATS)
NPSR antag = blocks cAMP signaling of the human neuropeptide S receptor; Q6W5P4; CHO-NPSR cells, cAMP TR-FRET, antagonist mode; Potency, µM (titrated, usually from 38.3 µM), hits mostly inhibitors; 220,000 tested, 1% active; AID 1461; also: nearly all actives have a fitted effect of over 50% in size
Target sequence (Q6W5P4 whole entry, looked up): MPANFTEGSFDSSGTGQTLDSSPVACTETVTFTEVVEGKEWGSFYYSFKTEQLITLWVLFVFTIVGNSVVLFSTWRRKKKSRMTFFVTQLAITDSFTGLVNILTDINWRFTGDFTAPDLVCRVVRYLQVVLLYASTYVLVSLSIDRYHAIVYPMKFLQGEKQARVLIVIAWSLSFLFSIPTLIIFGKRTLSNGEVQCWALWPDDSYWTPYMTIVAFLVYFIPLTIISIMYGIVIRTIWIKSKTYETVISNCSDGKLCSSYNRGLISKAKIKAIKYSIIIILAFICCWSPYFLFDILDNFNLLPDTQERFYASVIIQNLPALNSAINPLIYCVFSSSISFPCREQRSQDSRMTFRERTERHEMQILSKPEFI
HTT ATP protect = cytoprotection in Huntington HTT-Q103 PC12 cell model; 230,000 tested, 0.14% active; Potency, µM (doses to about 56.4 µM), usual class: activators; PC12 HTT-Q103 induced, cytoprotection, ATP luminescence, 40 h; AID 1471; also: nearly all actives have a fitted effect of over 45% in size
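ATP quantification (ATPlite) reports survival of PC12 cells in which tebufenozide, 100 nM final, switches on Htt exon 1 with 103 glutamines linked to GFP; compounds are titrated.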
ERK EGF inh = inhibitors of EGF-stimulated ERK signaling pathway; 130,000 tested, 0.41% active; Potency, µM (titrated, usually from 11.5 µM), hits mostly inhibitors; HEK293-V1b, EGF-stimulated phospho-ERK AlphaScreen; also: nearly all actives have a fitted effect of over 55% in size
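Concentration-response of compounds against EGF-driven ERK phosphorylation in V1b-expressing HEK293 cells; 30 min preincubation, 5 min EGF, AlphaScreen detection; Normalized to DMSO basal and 25 nM EGF.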
HTT aggregate = inhibitors of mutant huntingtin aggregate formation in PC12 cells | PC12 HttQ103-GFP aggregates, Acumen cytometry, 40 h | Potency, µM (series often up to 46.1 µM), actives largely listed as inhibitors | 220,000 tested, 1.1% active | AID 1688; also: nearly all actives have a fitted effect of over 60% in size
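PC12 cells stably carrying ecdysone-inducible HTT exon 1 Q103–GFP were induced with tebufenozide (100 nM final) and treated with library compounds in titration. GFP aggregates in lysates were counted by laser scanning cytometry.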
IMPase Li inh = cell-permeable IMPase inhibitors with lithium potentiation; Potency, µM (top dose mostly 59.4 µM), most hits filed as inhibitors; 210,000 tested, 0.35% active; CHO-M1 cells, IP1 TR-FRET (IP-One), carbachol + lithium;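 also: IP1 builds up when IMPase is blocked and the TR-FRET signal falls; nearly all actives have a fitted effect of over 50% in size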
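CHO-M1, 2000 cells/well, 16–30 h culture; cpd + low Li+, 30 min 37C; lysis with d2-IP1/Eu-anti-IP1 Ab, 10 min RT; TR-FRET 665/620 ratio and 620 channel; AC50 via Hill.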
Large screens that a line does not name were inactive. Sampled rows, rich in hits. Any-hit rate of the full collection: about 1.9%. Calls follow the shape of the dose curve; as a rule, active = well fitted curve in the direction sought with a large enough effect; inconclusive = small, poorly fitted or top-dose-only effect, or another doubt; inactive = no such curve, though single readings can be large; an effect the other way counts as inactive or inconclusive.

COc1ccc(N2CCN(c3ccc(NC(=O)C4CCCCC4)cc3C#N)CC2)cc1	IMPase Li inh inconclusive (no result: ERK EGF inh)
Cn1nc(C(F)(F)F)c(C#N)c1N1CCN(c2ccccn2)CC1	none
C=CCOn1c(C)c(C(C)=O)c2c3no[n+]([O-])c3ccc21	HTT aggregate 22.4µM
S=c1ccss1	none (no result: NPSR antag, HTT ATP protect, HTT aggregate)
COc1cccc(C2/C(=C(\O)c3ccc(OC)c(OC)c3)C(=O)C(=O)N2c2cc(C)on2)c1 (centres undefined)	IMPase Li inh 10µM (no result: ERK EGF inh)
Cc1noc(C)c1-c1nc(N(C)Cc2ccco2)c2ccccc2n1	none (no result: NPSR antag, ERK EGF inh, HTT aggregate)
CCCc1cc2c(n1Cc1cc(F)cc(F)c1)C(C)C1CN(C(=O)c3ccccc3)C(C)(C(=O)OC)C21 (centres undefined)	none (no result: NPSR antag, HTT aggregate)
Fc1ccc2[nH]c3c(N4CCN(c5ccccc5)CC4)ncnc3c2c1	NPSR antag inconclusive, HTT aggregate 22µM (no result: ERK EGF inh)
C#C[C@@]1(O)CC[C@@H]2[C@H]3CCC4=C/C(=N\O)CC[C@H]4[C@@H]3CC[C@]21CC	none (no result: NPSR antag, ERK EGF inh, IMPase Li inh)
CC1CNCCN1S(=O)(=O)c1cccc2cnccc12 (centres undefined)	HTT aggregate inconclusive
COC(=O)c1ccc(NC(=O)CN(C)S(=O)(=O)c2ccc(OC)c(C)c2)cc1	HTT aggregate 1.3µM (no result: ERK EGF inh)
CC1(C)Cc2c(sc3ncn(N)c(=N)c23)CO1	none (no result: ERK EGF inh)
COc1ccc(N2CCN(C(=O)CSc3nnc(-c4cc5ccccc5cc4O)n3C)CC2)cc1	HTT aggregate 12.6µM (no result: ERK EGF inh)
N#C/C(C(N)=O)=c1/ccc2c(c1)N1C3=C(CCCC3)CC3CCCCC31N=2 (centres undefined)	NPSR antag 10µM, ERK EGF inh 7.9µM
COCCCn1c(-c2ccc(S(=O)(=O)N3CCOCC3)cc2)csc1=Nc1ccccc1	NPSR antag inconclusive, HTT aggregate inconclusive, IMPase Li inh 10µM (no result: ERK EGF inh)
CN1C[C@@H]2C(c3ccc(Cl)nc3)C3(c4cccnc4)CC2(C3)[C@H]1c1ccccc1 (some centres undefined)	NPSR antag inconclusive
COC(=O)c1sc(NC(=O)c2c(F)cccc2F)c(C#N)c1C	none
COc1ccc(-c2cc(-n3c(C(F)(F)F)nc4ccccc43)n(CCC#N)n2)cc1	HTT aggregate 2.8µM (no result: ERK EGF inh)
Cc1ccc(-c2cn3cccnc3n2)cc1	IMPase Li inh 10µM
C#C[C@@]1(O)CC[C@H]2[C@H]3CCC4=Cc5oncc5C[C@]4(C)[C@@H]3CC[C@@]21C	none (no result: NPSR antag, ERK EGF inh, HTT aggregate, IMPase Li inh)
CCOC(=O)c1sc(NC(=O)CSc2n[nH]c(-c3ccc(Cl)cc3Cl)n2)c(C#N)c1C	HTT aggregate 13µM (no result: ERK EGF inh)
Cc1ccc(-n2nc3c(=S)[nH]nc(C)c3c2C)cc1	NPSR antag inconclusive, IMPase Li inh 4.5µM (no result: ERK EGF inh)
CC(=O)CSc1nc(-c2cccs2)c(C#N)c(=O)[nH]1	NPSR antag inconclusive, IMPase Li inh 7.9µM
COn1c(C)c(C(C)=O)c2c3no[n+]([O-])c3ccc21	none (no result: ERK EGF inh)
C=C1C[C@@]23CC4C5[C@@]6(C)C[C@H](O)C[C@@]57C2[C@H](O)[C@@H]1[C@H](O)[C@H]3[C@H]7N4C6	none (no result: NPSR antag, HTT aggregate)
N#CC(C#N)=c1ccc2c(c1)N1C3=C(CCCC3)CC3CCCCC31N=2 (centres undefined)	NPSR antag 13µM (no result: ERK EGF inh)
Cc1ccc(NC(=O)c2sc3nc(C)nc(N4CCN(c5ccccn5)CC4)c3c2C)c(C)c1	NPSR antag 12.6µM
COc1ccc(N2CCN(c3ncnc4c3[nH]c3ccccc34)CC2)cc1	NPSR antag inconclusive, HTT aggregate inconclusive (no result: ERK EGF inh)
CC1CCC(C(C)C)C(OC(=O)C[n+]2cc(-c3ccc(Cl)cc3)n3c2CCCCC3)C1 (centres undefined)	NPSR antag inconclusive, ERK EGF inh inconclusive, HTT aggregate 13µM
CCCC1/C(=N/O)CC(c2ccccc2)NC1c1ccccc1 (centres undefined)	ERK EGF inh 35µM, HTT aggregate inconclusive
Cc1ccc(NC2=CC(=O)C(=O)c3ccccc32)cc1	ERK EGF inh inconclusive, HTT aggregate 10µM
CC(C)C[C@H](NC(=O)[C@H](Cc1ccccc1)NC(=O)CNC(=O)CNC(=O)[C@@H](N)Cc1ccc(O)cc1)C(=O)N[C@@H](CCCN=C(N)N)C(=O)N[C@@H](CCCN=C(N)N)C(=O)N[C@@H](CCC(N)=O)C(=O)N[C@@H](Cc1ccccc1)C(=O)N[C@@H](CCCCN)C(=O)N[C@H](C(=O)N[C@H](C(=O)N[C@H](C(=O)O)[C@@H](C)O)C(C)C)C(C)C	none (no result: NPSR antag, ERK EGF inh, HTT aggregate)
CN1CCN(c2ncc3nc(-c4ccccc4)c(=O)n(CCc4ccccc4)c3n2)CC1	none (no result: NPSR antag, ERK EGF inh, HTT aggregate)
